DT40 TDP1 no CPT: qHTS for Inhibitors of human tyrosyl-DNA phosphodiesterase 1 (TDP1): qHTS in cells in absence of CPT; DT40 Tdp1-/- hTDP1 cells, no CPT, ATP luminescence, 48 h; Potency, µM (titrated, usually from 46.2 µM), for the others: at the top dose activity change, negative = growth inhibition, usual class: inhibitors; 15% of 420,000 active; note: potency is the fitted concentration of half-maximal effect; nearly all actives have a fitted effect of over 55% in size
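Chicken DT40 Tdp1-/- cells complemented with human TDP1, screened without camptothecin (DMSO vehicle only), 400 cells/well. Compounds pin-transferred, cells incubated at 37 °C for at least 48 hr. Growth read as ATP-dependent luminescence (CellTiter-Glo, 30 min at RT).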
DT40 TDP1 CPT: DT40-hTDP1 cell growth loss with CPT. chicken DT40 Tdp1-/-;hTDP1 cells + 20 nM CPT, ATP luminescence, 48 h. 12% of 420,000 active. Potency, µM (top dose mostly 46.2 µM), for the others: at the highest dose activity change, negative = growth inhibition, hits mostly inhibitors. AID 686979; note: potency is the fitted concentration of half-maximal effect; nearly all actives have a fitted effect of over 55% in size
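Chicken DT40 Tdp1-/- cells stably complemented with human TDP1 were seeded at 400 cells/well in medium containing 20 nM camptothecin, exposed to pin-transferred compounds, and grown at 37 °C for at least 48 hr. Viability was read as ATP luminescence.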
HT1080NT lethal: kills 2HG-producing HT-1080-NT fibrosarcoma cells | Potency, µM (doses to about 46.1 µM), for the others: top-dose activity, negative = less viability, actives largely listed as cytotoxic | HT-1080-NT fibrosarcoma viability, CellTiter-Glo ATP luminescence, 48 h | AID 686970 | 1.6% of 360,000 active;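 note: NT is the 2HG producing partner of a matched IDH1 knockdown line; potency is the fitted concentration of half-maximal effect; 0% = DMSO-treated cells and -100% = media-only wells without cells; nearly all actives have a fitted effect of over 55% in size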
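Viability of the 2HG-overproducing fibrosarcoma line after 48 hours of compound exposure at 37 degrees C was determined by luminescence with CellTiter-Glo, and concentration-effect curves were then fitted and categorized.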
HT1080 IDH1KD tx: kills HT-1080 cells with IDH1 knockdown; 2% of 360,000 active; HT-1080 IDH1 knockdown viability, ATP luminescence, 48 h; Potency, µM (series often up to 46.1 µM), for inactives: at the highest dose activity, negative = toxicity, usual class: cytotoxic; AID 686971;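 note: potency is the fitted concentration of half-maximal effect; 0% = DMSO wells and -100% = cell-free medium wells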
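Assay cells: HT-1080 with IDH1 knockdown, 750 per well, RPMI/5% FBS. Exposure: 48 h at 37 °C following 2 h pre-incubation. Read: CellTiter-Glo luminescence; fitted concentration-response, curve class assigned.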
IL-1B inflam inh: inhibitors of inflammasome signaling (IL-1 beta secretion); activity change, % at 57.5 µM; 4.7% of 360,000 active; THP-1 LPS/ATP IL-1B secretion, AlphaLISA, 16 h; active compounds read low; in the data active = activity change below about -50%; inconclusive = mostly about -30% to -49%
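THP-1 cells pretreated 1 hr with compounds (up to 57.5 uM final), then stimulated with LPS (250 ng/mL final) plus ATP (1.25 mM final); secreted IL-1B measured by AlphaLISA after 16 hr, decreased signal indicating inhibition.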
The depositor's hits bear a star; [ ] = remark or other dose. A selection: hits, their analogues and other compounds. The true share with any hit is near 19%. Unless noted, calls come from the whole dose curve; as a rule, active = well fitted curve in the direction sought with a large enough effect; inconclusive = small, poorly fitted or top-dose-only effect, or another doubt; inactive = no such curve, though single readings can be large; an effect the other way counts as inactive or inconclusive. Unless noted, % is set by controls: 0 for no effect and ±100 for the full control effect.

What do the screens show for `CC1(C)SC2C(NC(=O)C3(N)CCCCC3)C(=O)N2C1C(=O)O` (stereo unspecified)?
DT40 TDP1 no CPT: -8%; DT40 TDP1 CPT: -10%; HT1080NT lethal: -3%; HT1080 IDH1KD tx: 1%; IL-1B inflam inh: 4

Results for O=[N+]([O-])c1ccc(O)c(/C=N/Nc2ccc(Cl)nn2)c1 ?
DT40 TDP1 no CPT: 1.2µM*; DT40 TDP1 CPT: 1.2µM*; HT1080NT lethal: inconclusive; HT1080 IDH1KD tx: 0.21µM*; IL-1B inflam inh: 58

Results for COc1ccc(OC)c(NC(=O)CSCc2cnn(-c3ccccc3)c2-n2cccc2)c1 ?
DT40 TDP1 no CPT: 16µM*; DT40 TDP1 CPT: inconclusive; HT1080NT lethal: -17%; HT1080 IDH1KD tx: -4%; IL-1B inflam inh: -11

What do the screens show for `COc1cccc(CN2CCN(Cc3cccn3-c3cccnc3)CC2CCO)c1` (stereo unspecified)?
DT40 TDP1 no CPT: inconclusive; DT40 TDP1 CPT: -24%; HT1080NT lethal: -1%; HT1080 IDH1KD tx: -3%; IL-1B inflam inh: -4

How did O=C(CSc1ncnc2ccccc12)Nc1cccc(S(=O)(=O)N2CCOCC2)c1 do in these assays?
DT40 TDP1 no CPT: 16µM*; DT40 TDP1 CPT: -19%; HT1080NT lethal: -4%; HT1080 IDH1KD tx: -10%; IL-1B inflam inh: inconclusive

How did CCOc1ccccc1N1Cc2ccccc2C1 do in these assays?
DT40 TDP1 no CPT: -22%; DT40 TDP1 CPT: inconclusive; HT1080NT lethal: -3%; HT1080 IDH1KD tx: 10%; IL-1B inflam inh: 15

How did CCO[C@@H]1OC(C(=O)NCc2nc3ccccc3[nH]2)=C[C@H](C)[C@H]1CCCO do in these assays?
DT40 TDP1 no CPT: inconclusive; DT40 TDP1 CPT: -7%; HT1080NT lethal: 2%; HT1080 IDH1KD tx: 9%; IL-1B inflam inh: 17

Results for O=C(NCCc1c[nH]c2ccccc12)C(=O)NCC1OCCCN1S(=O)(=O)c1ccccc1 (stereo unspecified) ?
DT40 TDP1 no CPT: 16µM*; DT40 TDP1 CPT: -79%; HT1080NT lethal: -1%; HT1080 IDH1KD tx: -13%; IL-1B inflam inh: 0

Results for O=C(COc1ccccc1Cl)Nc1cccc(S(=O)(=O)N2CCCC2)c1 ?
DT40 TDP1 no CPT: 21µM*; DT40 TDP1 CPT: 16µM*; HT1080NT lethal: -1%[9.24 µM]; HT1080 IDH1KD tx: 0%; IL-1B inflam inh: -21

Results for O=S(=O)(c1ccc(F)cc1)c1nc(-c2ccc(F)cc2)oc1NCCN1CCOCC1 ?
DT40 TDP1 no CPT: -19%; DT40 TDP1 CPT: -13%; HT1080NT lethal: -5%; HT1080 IDH1KD tx: -6%; IL-1B inflam inh: inconclusive

How did CCOc1cc(S(=O)(=O)n2ccnc2C(C)C)ccc1Cl do in these assays?
DT40 TDP1 no CPT: -22%; DT40 TDP1 CPT: -26%

Results for O=C(Nc1ccc(Nc2ccccc2)cc1)c1ccc(Cl)cc1 ?
DT40 TDP1 no CPT: 13µM*; DT40 TDP1 CPT: 18µM*; HT1080NT lethal: -8%; HT1080 IDH1KD tx: -25%; IL-1B inflam inh: -62*

Results for Cc1cccc(C(=O)OCC(=O)N2c3ccccc3CC2C)c1C (stereo unspecified) ?
DT40 TDP1 no CPT: inconclusive; DT40 TDP1 CPT: -20%; HT1080NT lethal: -12%; HT1080 IDH1KD tx: -17%; IL-1B inflam inh: 4

What do the screens show for `COc1ccc(-c2nc(CCl)cs2)cc1OC`?
DT40 TDP1 no CPT: 12µM*; DT40 TDP1 CPT: 4.6µM*; HT1080NT lethal: 2%; HT1080 IDH1KD tx: 0%; IL-1B inflam inh: 1

Results for COCCN(C(=O)c1cccc(N2C(=O)CCC2=O)c1)c1nc(-c2ccc([N+](=O)[O-])cc2)cs1 ?
DT40 TDP1 no CPT: 21µM*; DT40 TDP1 CPT: inconclusive; HT1080NT lethal: -15%; HT1080 IDH1KD tx: -23%; IL-1B inflam inh: -11

How did CCCCn1c(N)c(NCc2ccccc2)c(=O)[nH]c1=O do in these assays?
DT40 TDP1 no CPT: 9%; DT40 TDP1 CPT: 3%; HT1080NT lethal: 3%; HT1080 IDH1KD tx: -1%; IL-1B inflam inh: 9

Results for CC(C)(C)c1ccc(NC(=O)CON=C(N)c2ccccc2)cc1 ?
DT40 TDP1 no CPT: 29µM*; DT40 TDP1 CPT: inconclusive; HT1080NT lethal: -1%; HT1080 IDH1KD tx: -1%; IL-1B inflam inh: 8

How did COc1ccc(-c2cccc(NS(=O)(=O)c3cccc([N+](=O)[O-])c3)c2)nn1 do in these assays?
DT40 TDP1 no CPT: 26µM*; DT40 TDP1 CPT: inconclusive; HT1080NT lethal: -7%; HT1080 IDH1KD tx: -5%; IL-1B inflam inh: 10

What do the screens show for `Cc1cccc(-c2nnc3n2N=C(c2ccccc2Br)CS3)c1`?
DT40 TDP1 no CPT: 21µM*; DT40 TDP1 CPT: 21µM*; HT1080NT lethal: -26%; HT1080 IDH1KD tx: -29%; IL-1B inflam inh: -3

Results for Fc1ccc(C(c2ccc(F)cc2)N2CCN(C/C=C\c3ccccc3)CC2)cc1 ?
DT40 TDP1 no CPT: 21µM*; DT40 TDP1 CPT: 24µM*

Results for CC(C)(C)c1cc(CN2CCN(CCO)CC2)cc(C(C)(C)C)c1O ?
DT40 TDP1 no CPT: 21µM*; DT40 TDP1 CPT: 13µM*; HT1080NT lethal: 1%; HT1080 IDH1KD tx: inconclusive; IL-1B inflam inh: -1

Results for Cc1cc2c(o1)CC(C)(C)CC2=O ?
DT40 TDP1 no CPT: 0%; DT40 TDP1 CPT: 7%; HT1080NT lethal: -3%; HT1080 IDH1KD tx: 11%; IL-1B inflam inh: 11

How did Cc1ccc(NS(=O)(=O)c2cc(OCC(N)=O)c(C)cc2Cl)cc1C do in these assays?
DT40 TDP1 no CPT: inconclusive; DT40 TDP1 CPT: 20µM*; HT1080NT lethal: -15%; HT1080 IDH1KD tx: -16%; IL-1B inflam inh: 31

Results for CC(C)(C)c1ccc(CN2CCN(C(c3ccccc3)c3ccc(Cl)cc3)CC2)cc1 (stereo unspecified) ?
DT40 TDP1 no CPT: 24µM*; DT40 TDP1 CPT: 13µM*

Results for COc1ccc(C(CNC(=O)c2cccc(S(=O)(=O)N3CCCc4ccccc43)c2)N(C)C)cc1 (stereo unspecified) ?
DT40 TDP1 no CPT: inconclusive; DT40 TDP1 CPT: inconclusive; HT1080NT lethal: -4%; HT1080 IDH1KD tx: inconclusive; IL-1B inflam inh: -54*

Results for CC(=O)n1cc([C@H]2C=C(C(=O)Nc3ccccc3)O[C@@H](OCc3ccc(CO)cc3)C2)c2ccccc21 ?
DT40 TDP1 no CPT: 9.2µM*; DT40 TDP1 CPT: 8.2µM*; HT1080NT lethal: -19%; HT1080 IDH1KD tx: -22%; IL-1B inflam inh: 0

How did CCC(C)NC(=O)CC(c1ccccc1)c1cc(C)ccc1O (stereo unspecified) do in these assays?
DT40 TDP1 no CPT: 7%; DT40 TDP1 CPT: 0%; HT1080NT lethal: 9%; HT1080 IDH1KD tx: 13%; IL-1B inflam inh: 19

What do the screens show for `CCCCc1nnc(NC(=O)CCS(=O)(=O)c2ccc(Cl)cc2)s1`?
DT40 TDP1 no CPT: 7.3µM*; DT40 TDP1 CPT: 6.5µM*; HT1080NT lethal: -4%[9.24 µM]; HT1080 IDH1KD tx: 5%; IL-1B inflam inh: 29

Results for CC(C)NC(=O)NC(=O)COC(=O)c1cc[n+]([O-])cc1 ?
DT40 TDP1 no CPT: 0%; DT40 TDP1 CPT: -2%; HT1080NT lethal: 20%; HT1080 IDH1KD tx: 15%; IL-1B inflam inh: -2
